{"source": "PubChem BioAssay", "note": "Values without a mark were called inactive. Activity calls are given as the source filed them.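 Rule for the calls: active = mean inhibition above 46.5%, the solvent-only control mean plus 3 SD; inactive = the rest.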"}
{"molecular_target": "Nuclear receptor coactivator 2 (Homo sapiens) (UniProt Q15596)", "sequence (Q15596 whole entry, looked up, the tested form may be a part)": "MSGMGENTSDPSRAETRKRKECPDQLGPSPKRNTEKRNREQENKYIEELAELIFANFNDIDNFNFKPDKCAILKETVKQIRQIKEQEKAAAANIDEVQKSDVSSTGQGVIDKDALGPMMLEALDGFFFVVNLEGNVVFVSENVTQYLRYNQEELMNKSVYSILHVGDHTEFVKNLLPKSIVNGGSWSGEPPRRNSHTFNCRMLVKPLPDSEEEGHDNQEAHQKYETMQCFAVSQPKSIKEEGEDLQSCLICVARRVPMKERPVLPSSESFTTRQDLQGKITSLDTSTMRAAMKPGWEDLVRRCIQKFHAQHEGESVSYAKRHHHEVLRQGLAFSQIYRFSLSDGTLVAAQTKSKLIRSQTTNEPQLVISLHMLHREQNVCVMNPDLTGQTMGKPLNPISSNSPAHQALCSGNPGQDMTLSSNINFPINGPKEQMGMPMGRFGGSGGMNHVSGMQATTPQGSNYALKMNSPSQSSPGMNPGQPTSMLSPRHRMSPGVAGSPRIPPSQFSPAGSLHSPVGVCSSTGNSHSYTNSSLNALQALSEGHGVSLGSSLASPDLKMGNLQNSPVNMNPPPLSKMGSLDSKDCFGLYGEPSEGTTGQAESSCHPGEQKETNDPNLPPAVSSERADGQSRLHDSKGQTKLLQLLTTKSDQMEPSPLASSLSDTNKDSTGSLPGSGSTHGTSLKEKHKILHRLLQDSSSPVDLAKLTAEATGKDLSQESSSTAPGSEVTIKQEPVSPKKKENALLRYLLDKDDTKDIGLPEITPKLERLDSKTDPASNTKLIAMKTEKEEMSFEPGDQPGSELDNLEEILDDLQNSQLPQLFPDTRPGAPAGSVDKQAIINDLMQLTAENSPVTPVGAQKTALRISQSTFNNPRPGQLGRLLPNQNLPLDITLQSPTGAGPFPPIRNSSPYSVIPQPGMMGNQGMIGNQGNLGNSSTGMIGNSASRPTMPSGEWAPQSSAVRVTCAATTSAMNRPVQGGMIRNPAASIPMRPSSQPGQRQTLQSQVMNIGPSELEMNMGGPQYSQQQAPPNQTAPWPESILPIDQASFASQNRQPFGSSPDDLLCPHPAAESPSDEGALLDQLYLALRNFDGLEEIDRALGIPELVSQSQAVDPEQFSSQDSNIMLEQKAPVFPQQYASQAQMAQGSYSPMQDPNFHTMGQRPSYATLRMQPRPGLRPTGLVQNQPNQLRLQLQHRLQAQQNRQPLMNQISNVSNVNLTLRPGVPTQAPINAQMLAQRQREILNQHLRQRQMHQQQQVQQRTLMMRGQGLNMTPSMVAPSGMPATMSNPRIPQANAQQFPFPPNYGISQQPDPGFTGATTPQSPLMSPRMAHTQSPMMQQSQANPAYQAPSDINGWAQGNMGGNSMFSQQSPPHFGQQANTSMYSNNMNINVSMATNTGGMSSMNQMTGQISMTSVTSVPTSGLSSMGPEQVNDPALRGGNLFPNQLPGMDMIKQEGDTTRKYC", "assay": "SRC2 coactivator transcriptional activity inhibitors, confirmation, cell-based, luminescence, HEK293, triplicate (AID 652008);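 note: 0% = DMSO-treated cells and 100% = Gossypol at 36 µM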", "settings": "HEK293 GAL4-SRC2 luciferase reporter, at 8.9 µM, hits give high values"}
{"compound": "Cc1ccc(Cl)cc1N1CCN(C(=O)CCS(=O)(=O)c2ccc3c(c2)NC(=O)CO3)CC1", "inhibition": "30.1%"}
{"compound": "CSc1nnc(NC(=O)c2nc(S(=O)(=O)Cc3cccc(C)c3)ncc2Cl)s1", "inhibition": "73.1% (active)"}
{"compound": "Nn1cnnc1SCC(=O)N1CCc2ccccc2C1", "inhibition": "-22.3%"}
{"compound": "Cc1c(NC(=O)COC(=O)C23CC4CC(CC(O)(C4)C2)C3)c(=O)n(-c2ccccc2)n1C", "inhibition": "3.79%"}
{"compound": "O=C(CCl)N1c2ccccc2CCc2ccccc21", "inhibition": "31.7%"}
{"compound": "Cc1ccc(S(=O)(=O)Nc2ccccc2C(=O)N2CCCC2)cc1", "inhibition": "0.98%"}
{"compound": "COc1ccccc1N1CCN(C(CNC(=O)c2ccco2)c2cccnc2)CC1", "note": "(centres undefined)", "inhibition": "-4.45%"}
{"compound": "CC(=O)NN1C(=O)/C(=C\\c2ccc(Br)o2)SC1=S", "inhibition": "19.2%"}
{"compound": "COC(=O)Cc1ccc(NC(=O)c2ccccc2Cl)cc1", "inhibition": "8.14%"}
{"compound": "O=C(NCc1ccco1)/C(=C/c1cccc([N+](=O)[O-])c1)NC(=O)c1ccco1", "inhibition": "-17.7%"}
{"compound": "Cc1cc2nc(Sc3c([N+](=O)[O-])nc(C)n3Cc3ccccc3)[nH]c2cc1C", "inhibition": "30.7%"}
{"compound": "CC(C)c1cc(CNC(=O)c2ccc(OC3CCN(Cc4ccccn4)CC3)cc2)on1", "inhibition": "11.8%"}
{"compound": "Cc1ccc(C(=O)O/N=C(\\N)c2ccccn2)cc1C", "inhibition": "-24.9%"}
{"compound": "O=C(CCc1nnc(-c2ccc(-c3ccccc3)cc2)o1)NCCc1ccccn1", "inhibition": "54% (active)"}
{"compound": "Cc1ccc(S(=O)(=O)N2CCN(C(=O)c3cc4c(C)nn(-c5ccccc5C)c4s3)CC2)cc1", "inhibition": "4.62%"}
{"compound": "COCCNC(=O)CN(C(=O)c1ccc(N2CCCC2)nc1)c1ccc(F)c(Cl)c1", "inhibition": "-19.2%"}
{"compound": "O=C(O)Cc1nn(Cc2ccc(Cl)cc2)c(=O)c2ccccc12", "inhibition": "-30.9%"}
{"compound": "CC(=O)NCCOc1nc(N2CCCCC2)nc(N2CCCCC2)n1", "inhibition": "12.1%"}
{"compound": "N#Cc1c(NC(=O)CSc2ncn[nH]2)sc2c1CCCC2", "inhibition": "88.2% (active)"}
{"compound": "CC(C)(C)NS(=O)(=O)c1ccc(Oc2ncc(C(F)(F)F)cc2Cl)cc1", "inhibition": "14.2%"}
{"compound": "CCC(=O)Nc1ccc2c(c1)C(=O)N(C)[C@@H]1CC[C@@H](CC(=O)NCc3ccc(OC)cc3)O[C@H]1CO2", "inhibition": "-9.9%"}
{"compound": "CC(=O)c1cccc(NC(=O)c2ccccc2N(C)S(=O)(=O)c2ccc(C)cc2)c1", "inhibition": "0.15%"}
{"compound": "Cc1cccc(N(Cc2ccccc2)C(=O)CCl)c1", "inhibition": "33.4%"}
{"compound": "Cc1c([N+](=O)[O-])cnc(Sc2ccccc2)c1[N+](=O)[O-]", "inhibition": "16.7%"}
{"compound": "Cc1cc(Nc2ccccc2)n(C(=O)c2ccc(N)cc2)n1", "inhibition": "0.44%"}
{"compound": "COc1cccc(CNC(=O)C2CCN(S(=O)(=O)c3ccc(F)cc3)CC2)c1", "inhibition": "-10.1%"}
{"compound": "Cc1ccc([C@@H]2C[C@H]3[C@@H](CN2S(=O)(=O)c2ccc(C)cc2)C(=O)C[C@@H](c2ccccc2F)N3S(=O)(=O)c2ccc(C)cc2)cc1", "inhibition": "-5.47%"}
{"compound": "O=C(O)COc1ccc(-c2nccc(-c3ccccn3)n2)cc1", "inhibition": "79.1% (active)"}
{"compound": "C[C@@H]1CNCCN1c1ccc(N2CCN(Cc3ccccc3)[C@@H](C)C2)c(C#N)c1", "inhibition": "17.3%"}
{"compound": "Cc1ccc2c(c1)N(C(C)C(=O)NCc1ccc3c(c1)OCO3)C(=O)CO2", "note": "(centres undefined)", "inhibition": "-19.4%"}
{"compound": "CCOc1ccc(NC(=O)c2ccccn2)cc1", "inhibition": "25.7%"}
{"compound": "Nn1c(SCC(=O)Nc2cccc3ccccc23)nnc1-c1cc(-c2ccc(Cl)cc2)n[nH]1", "inhibition": "15.4%"}
{"compound": "CCC/C(C#Cc1ccsc1)=C1/c2ccccc2C(=O)N1c1ccccc1", "inhibition": "-18.8%"}
{"compound": "Cc1nc(SCCC(=O)O)c2cc(-c3ccccc3)sc2n1", "inhibition": "80.1% (active)"}
{"compound": "CCC(C)c1ccc(C(C)NC(=S)NC2CCCCC2)cc1", "note": "(centres undefined)", "inhibition": "22.8%"}
{"compound": "Cc1nc2cc(-c3ccc(Cl)cc3)nn2c(C)c1CCC(=O)NC(C)c1ccc2c(c1)OCCO2", "note": "(centres undefined)", "inhibition": "72.8% (active)"}
{"compound": "CC(C)[C@H](NC(=O)[C@@H]1Cc2ccccc2CN1)C(=O)Nc1ccc2c(c1)OCCO2", "inhibition": "-29.4%"}
{"compound": "COc1ccc(C#Cc2ccc3c(c2)[C@H]2[C@H](CCN2S(=O)(=O)c2ccccc2F)[C@H](CO)N3C)cc1", "inhibition": "8.22%"}
{"compound": "Nc1nc(-c2ccccc2)c(N=Nc2cccnc2)s1", "inhibition": "11.2%"}
